High-throughput results: PubChem, National Center for Advancing Translational Sciences (NCATS)
The list is not random: actives were taken first. Their share in the collection is about 7.9%.
KB-V1 MDR tox: KB-V1 MDR subline cytotoxicity. KB-V1 MDR cells viability, CellTiter-Glo, 72 h. Potency, µM (titrated, usually from 46.1 µM), actives largely listed as cytotoxic. 400,000 compounds, 3.4% hits. AID 1347076; also: % is scaled to controls: 0 for no effect and ±100 for the full control effect; nearly all actives have a fitted effect of over 60% in size
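Cells of the MDR subline KB-V1 are plated, dosed with compound at multiple concentrations, and incubated 72 h at 37 degrees C; CellTiter-Glo is then added and luminescence read after 10 min.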
MCF10A rerep: DNA re-replication induction in MCF 10a cells; MCF 10A DNA re-replication, Hoechst nuclear intensity, 48 h; Potency, µM (highest dose often 46.1 µM), for inactives: at the top dose activity, positive = re-replication, hits mostly activators; 350,000 compounds, 2.9% hits; AID 624296; also: % of control where 0% means no effect; nearly all actives have a fitted effect of over 50% in size
HT1080-NT tox: kills 2HG-producing HT-1080-NT fibrosarcoma cells; 360,000 compounds, 1.6% hits; Potency, µM (titrated, usually from 46.1 µM), for inactives: top-dose activity, negative = less viability, actives largely listed as cytotoxic; HT-1080-NT fibrosarcoma viability, CellTiter-Glo ATP luminescence, 48 h;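 also: NT is the 2HG producing partner of a matched IDH1 knockdown line; 0% = DMSO-treated cells and -100% = media-only wells without cells; nearly all actives have a fitted effect of over 55% in size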
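A 48-hour cytotoxicity screen used HT-1080-NT cells plated 2 hours before compound delivery. ATP-based CellTiter-Glo luminescence measured viability, normalized to DMSO and no-cell controls.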
KB-3-1 cytotox: KB-3-1 parental cell cytotoxicity | AID 1347075 | KB-3-1 viability, CellTiter-Glo ATP luminescence, 72 h | 400,000 compounds, 1.4% hits | Potency, µM (highest dose often 46.1 µM), hits mostly cytotoxic; also: % is scaled to controls: 0 for no effect and ±100 for the full control effect; nearly all actives have a fitted effect of over 60% in size
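Viability of parental KB-3-1 cells, measured by CellTiter-Glo luminescence, followed a 72 h incubation at 37 °C with pinned compounds in phenol-red-free DMEM containing 10% FBS.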
HT1080 IDH1KD tx: HT-1080 IDH1 knockdown cell toxicity (counter line). Potency, µM (doses to about 46.1 µM), without a hit: at the top dose activity, negative = toxicity, usual class: cytotoxic. 360,000 compounds, 2% hits. HT-1080 IDH1 knockdown viability, ATP luminescence, 48 h;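 also: 0% = DMSO wells and -100% = cell-free medium wells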
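Assay cells: HT-1080 with IDH1 knockdown, 750 per well, RPMI/5% FBS. Exposure: 48 h at 37 °C following 2 h pre-incubation. Read: CellTiter-Glo luminescence; fitted concentration-response, curve class assigned.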
SW480 rereplic: DNA re-replication induction in SW480 cells; Potency, µM (series often up to 46.1 µM), for the others: at the top dose re-replication activation, most hits filed as activators; 340,000 compounds, 1.8% hits; AID 624297; SW480 DNA re-replication, Hoechst DNA content imaging, 48 h; also: % of control where 0% means no effect; nearly all actives have a fitted effect of over 55% in size
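250 cells/well; 23 nL cpd via pin tool; 48 hr, 37 C, 5% CO2; Hoechst 40 min; imager read of total nuclear intensity, ex 405/em 500-530 nm.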
Numbers without * were called inactive; i = inactive; ? = inconclusive; nt = not tested or not shown; [ ] = another dose, or the depositor's remark. Calls follow the shape of the dose curve; as a rule, active = well fitted curve in the direction sought with a large enough effect; inconclusive = small, poorly fitted or top-dose-only effect, or another doubt; inactive = no such curve, though single readings can be large; an effect the other way counts as inactive or inconclusive. Potency is read from the fitted curve at half-maximal effect.

SMILES	KB-V1 MDR tox	MCF10A rerep	HT1080-NT tox	KB-3-1 cytotox	HT1080 IDH1KD tx	SW480 rereplic
COc1cccc(C(C(=O)NCc2ccccc2)N2CCN(c3cccc(C)c3C)CC2)c1OC (stereo not given)	16.4µM*	nt	?	?	?	nt
COC(=O)Cc1cc(=O)oc2cc(O)ccc12	i	16.4µM*	-1.0%	i	8.5%	18.4µM*
CC(=O)N1Cc2cc(C(=O)NCC(F)(F)F)nc(-c3cccc(-c4cccnc4)c3)c2[C@@H]1CCO	i	nt	?	4.11µM*	6.51µM*	nt
O=C(Cc1cccs1)N1CCN(c2nc(-c3ccc(Cl)cc3)cs2)CC1	8.2µM*	25.6%	-16.8%	i	?	11.4%
O=C(N[C@@H](Cc1ccccc1)C(=O)NC1CCCCC1)c1ccco1	13µM*	14.8%	-1.3%	i	0.4%	0.4%
OC[C@@H]1[C@@H](c2ccccc2)C(c2ccccc2)=NN1c1ccccc1	i	?	4.4%	i	-0.9%	?
Cc1ccc(NC(=S)N2CCN(Cc3ccc4c(c3)OCO4)CC2)c(C)c1	i	?	-4.7%	i	-7.5%	0.8%[9.22 µM]
Cn1nc(C(C)(C)C)cc1NC(=O)C1(C)CCN1C(=O)C1(c2ccccc2)CC1 (stereo not given)	i	nt	3.8%	i	-1.7%	nt
O=C(COc1ccccc1)Nc1ccc(-c2nnc(-c3ccco3)o2)cc1	i	-4.6%	9.2µM*	i	11.6µM*	3.1%
CC(=O)NC1=NN(C(C)=O)C(C)(c2ccc(Br)cc2)S1 (stereo not given)	i	?	?	i	18.4µM*	?
CCOC(=O)NCc1ccc(S(=O)(=O)Nc2ccccc2C)cc1	23.1µM*	1.1%	-5.5%	i	-0.1%	1.5%
O=C(NC1CCOCC1)C1CCC(=O)N(Cc2ccc(Cl)cc2)C1 (stereo not given)	i	9.4%	2.8%	?	-2.3%	9.2µM*
COc1ccc(-c2nc(N=Nc3ccc(O)cc3)n[nH]2)cc1	i	-3.6%	7.1%	i	-8.9%	-4.2%
Nc1nnc(CC(c2ccccc2)c2ccccc2)s1	23.1µM*	16.7%	1.9%	i	1.1%	-1.5%
COc1cccc(OCc2cc(/C=N/Nc3ccc(C(=O)O)cc3)ccc2OC)c1	i	?	20.6µM*	i	?	?
COc1cc2c(cc1OC)CN(c1nc(CN3CCCC3)nc3sc(C)c(C)c13)CC2	i	10.7%	14.6µM*	i	?	24.3%
Cc1ccc(S(=O)(=O)NCC2CCC(C(=O)NCCc3ccccc3)CC2)cc1 (stereo not given)	i	nt	nt	i	nt	nt
CCc1ccc(N=C2NC(=O)/C(=C/c3ccc(OCC(=O)O)c(OC)c3)S2)cc1	i	-3.3%	3.4%	i	11.3%	-3.0%
COc1ccccc1-c1cc(C(=O)Nc2cccnc2)no1	?	?	0.316µM*	0.164µM*	0.251µM*	0.517µM*
CCCc1cc(=O)[nH]c(Nc2cc(Cl)ccc2OC)n1	i	nt	nt	i	nt	nt
CCOc1cccc(/C=N/NC(=S)Nc2ccccc2[N+](=O)[O-])c1O	i	9.7%	?	i	16.4µM*	8.6%
COc1cccc(Cn2c(=O)n(-c3ccc(Br)cc3F)c(=O)c3sc4ccccc4c32)c1	i	nt	nt	i	nt	nt
CN1CCN(C(=O)c2cccc(-c3cnc4cnc(-c5ccccc5Oc5ccccc5)cn34)c2)CC1	7.31µM*	nt	?	?	23.1µM*	nt
CC(C)CC(=O)NC(Nc1ccc([N+](=O)[O-])cc1)C(Cl)(Cl)Cl (stereo not given)	18.4µM*	5.2%	?	?	-28.1%	2.2%
Cc1ccc(S(=O)(=O)N2CCN(C(=O)C(Cc3ccccc3)NC(=O)c3ccccc3)CC2)cc1 (stereo not given)	i	12.5%	-4.3%	i	1.2%	3.8%
SMILES	KB-V1 MDR tox	MCF10A rerep	HT1080-NT tox	KB-3-1 cytotox	HT1080 IDH1KD tx	SW480 rereplic
CCCCN(Cc1cc2ccccc2[nH]c1=O)S(C)(=O)=O	?	-0.9%	3.8%	i	7.2%	10.3µM*
CCN(CC)Cc1nc2c(c(=O)[nH]1)C1(CCCCC1)Cc1ccccc1-2	i	5.8µM*	1.1%	i	-4.9%	?
O=C(CCNS(=O)(=O)c1ccc(F)cc1)N1CCN(c2ncccn2)CC1	i	nt	-0.7%	i	3.9%	nt
CCCCNc1ccc2c3c(cccc13)C(=O)N(CCCC)C2=O	?	7.31µM*	?	i	?	20.6µM*
Cc1cccc(C(=O)Nc2cccc(NC(=O)c3ccccc3)c2)c1	i	-0.1%	-19.8%	i	-22.0%	-2.1%[9.22 µM]
CSCCC(c1nc2ccccc2[nH]1)n1c(/C=C/c2ccc(F)c(F)c2)nc2ccccc21 (stereo not given)	?	nt	-17.2%	i	-8.2%	nt
CSc1ccc(CCNC(=O)C2CCN(c3nc4ccccc4nc3C(F)(F)F)CC2)cc1	?	nt	nt	i	nt	nt
N#C/C(=C/c1ccc(Sc2nc3ccccc3[nH]2)o1)c1ccccc1F	3.66µM*	19.5%	?	i	?	?
COc1ccc(Nc2oc(-c3ccc(Cl)cc3)nc2C#N)cc1	?	16.4µM*	?	4.61µM*	?	?
CCCCn1c(SCC(=O)NCc2ccco2)nc2c(sc3ccccc32)c1=O	?	-0.8%	?	i	7.3%	-3.5%
NC(c1csc(NC(=O)Nc2ccccc2Cl)n1)C1CCCCC1 (stereo not given)	i	nt	?	i	?	nt
O=C(CC1NCCNC1=O)Nc1cccc(F)c1 (stereo not given)	i	nt	nt	i	nt	nt
Cc1ccccc1C(=O)N1CC(=O)Nc2ccc(Cl)cc2C1c1ccccc1 (stereo not given)	i	nt	nt	i	nt	nt
O=C(COC(=O)/C(=C/c1cccs1)c1cccs1)NC(c1ccccc1)c1ccccc1	8.2µM*	0.6%	-5.7%	i	-11.7%	2.8%
C=CCNC(=S)N/N=C/c1ccc(-c2ccc(OC)cc2)o1	7.31µM*	20.6µM*	?	?	?	?
COC(=O)c1ccc(NC(=O)CSc2n[nH]c(CC(C)C)n2)cc1	?	nt	nt	i	nt	nt
